# Laboratory results as given in PubChem BioAssay (EPA / NIEHS).
# Several values for one entry are separate records, joined by “and”; a condition that tells them apart may be missing. Equal entries are not always repeated. A structure can be active in one record and inactive in another. Activity calls are given as the source filed them. Rule for the calls: active = hit-call score of the fitted dose curve at least 0.9, where 1 is the maximum; inactive = score below 0.9.
# Experiments:
# [1] = read-out: Interleukin-1 alpha (IL1a), IL1A (gene 3552); test: BSK_IMphg_IL1a: BioMAP Diversity Plus: IMphg Assay for Interleukin-1 alpha (IL1a) Biomarker Activity (AID 2284290); conditions: primary human endothelial cells with macrophages
# Procedure, shortened: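 Human venular endothelial cells co-cultured with macrophages, IMphg system. IL-1α is measured by ELISA 24 h after dosing and fitted in the positive direction against DMSO. Cytotoxicity is assessed by SRB staining of parallel cultures.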
# [2] = read-out: E-selectin (Homo sapiens) (UniProt P16581); test: BSK_IMphg_ESelectin: BioMAP Diversity Plus: IMphg Assay for Eselectin Biomarker Activity (AID 2284291); conditions: primary human endothelial cells with macrophages
# Procedure, shortened: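 Human venular endothelial cell–macrophage co-culture, E-selectin measured by ELISA 24 h after chemical dosing. Signal fitted in the positive direction against DMSO as negative control and baseline.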
# [3] = BSK_IMphg_SRB: Viability Assessment in the BioMAP Diversity Plus: IMphg Assay (AID 2284292); conditions: primary human endothelial cells with macrophages;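 note: measured one day after compound addition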
# Procedure, shortened: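 Human venular endothelial cells with macrophages, 24 h after chemical dosing; total protein by 0.1% SRB staining after 10% TCA fixation, read at 560 nm. Positive-direction fitting versus DMSO baseline.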
# [4] = read-out: Macrophage colony-stimulating factor (MCSF), CSF1 (gene 1435); test: BSK_IMphg_MCSF: BioMAP Diversity Plus: IMphg Assay for Macrophage colony-stimulating factor (MCSF) Biomarker Activity (AID 2284293); conditions: primary human endothelial cells with macrophages
# Procedure, shortened: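 Co-culture of human venular endothelial cells and macrophages, 24 hours of chemical exposure. M-CSF quantified by ELISA, with parallel SRB total-protein staining for cytotoxicity; activity fitted relative to DMSO.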
# [5] = read-out: Interleukin-10 (IL10), IL10 (gene 3586); test: BSK_IMphg_IL10: BioMAP Diversity Plus: IMphg Assay for Interleukin-10 (IL10) Biomarker Activity (AID 2284294); conditions: primary human endothelial cells with macrophages
# Description: BSK_IMphg is a cell-based, multiplexed-readout assay that uses venular endothelial cells and macrophages, a human vascular primary cell, with measurements taken at 24 hours after chemical dosing in a microplate: 96-well plate.BSK_IMphg_IL10 is an assay component measured in the BSK_IMphg assay. It measures IL-10 antibody related to regulation of gene expression using ELISA technology.Data from the assay component BSK_IMphg_IL10 was analyzed at the endpoint, BSK_IMphg_IL10, in the positive analysis fitting direction relative to DMSO as the negative control and baseline of activity. Using a type of binding reporter, gain or loss-of-signal activity can be used to understand protein changes. To generalize the intended target to other relatable targets, this assay endpoint is annotated to the 'cytokine' intended target family, where the subfamily is 'interleukins'.
# The levels of cell surface (or secreted, indicated by the prefix "s") biomarker endpoints were measured by ELISA. Overt cytotoxicity to cells in confluent adherent cultures (all systems other than the BT system) was assessed by measuring total protein levels using sulforhodamine B (SRB) staining in parallel cultures at the time of biomarker measurements, indicated as SRB endpoints. For proliferation assays for adherent cell types, individual cell types are cultured at sub-confluence and relative cell numbers quantified by SRB staining at time points optimized for each system (48 h: 3C and CASM3C systems; 72 h: BT and HDF3CGF systems; 96 h: SAg system). SRB was performed by staining cells with 0.1% SRB after fixation with 10% TCA and reading wells at 560 nm.Viability and proliferation of PBMC (T cells) was quantified by Alamar Blue reduction for the SAg and BT systems. For PBMC viability (referred to as PBMC Cytotoxicity within the assay endpoint names), cells were plated (75,000/well in a 96-well plate) and then chemical samples added for 1 h before addition of activators, SEB and TSST-1 (20 ng/mL final concentration each). Cells were incubated for 90 h. Then, Alamar Blue (20 uL/well) (Invitrogen, Cat DAL1100) was added for 6 h, and the plates were read with a fluorescence microplate reader at 546/580 nm (excitation/emission). For PBMC proliferation, cells were plated and activated as above but incubated for only 16 h prior to addition of Alamar Blue. Plates were read after 6 h.
# [6] = BSK_IMphg_SRB.Mphg: Macrophage Viability Assessment in the BioMAP Diversity Plus: IMphg Assay (AID 2284295); conditions: primary human endothelial cells with macrophages
# Procedure, shortened: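 Venular endothelial cells co-cultured with macrophages, read 24 h after dosing. Total protein measured by 0.1% SRB staining after 10% TCA fixation, absorbance at 560 nm. Fitted in positive direction against DMSO baseline.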
# [7] = read-out: Thrombomodulin, THBD (gene 7056); test: BSK_LPS_Thrombomodulin: BioMAP Diversity Plus: LPS Assay for Thrombomodulin Biomarker Activity (AID 2284296); conditions: primary human HUVEC with PBMC
# Procedure, shortened: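 Human umbilical vein endothelial cells co-cultured with PBMC and stimulated with LPS; cell-surface thrombomodulin measured by ELISA 24 hours after compound. Gain or loss versus DMSO; cytotoxicity checked by SRB staining in parallel cultures.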
# [8] = IUF_NPC2c_oligodendrocyte_migration_120hr: Leibniz Research Institute for Environmental Medicine (IUF) 120-hour Neural Progenitor Cell Migration Assay for Oligodendrocyte Migration (NPC2c) (AID 2284297);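 note: O4-positive oligodendrocyte migration distance divided by radial glia migration distance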
# Procedure, shortened: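 hNPC spheres (GW 16-19 cortex), PDL/laminin, DMEM/F12 3:1 + 1% N2, 37C. Dosing day 0–5, half feed day 3, DMSO ≤0.1%. Fixed 120 h; O4 ICC + Hoechst, HCI. Readout: mean oligodendrocyte distance from sphere edge / radial glia distance.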
# [9] = IUF_NPC2a_radial_glia_migration_120hr: Leibniz Research Institute for Environmental Medicine (IUF) 120-hour Neural Progenitor Cell Migration Assay for Radial Glia Migration (NPC2a) (AID 2284298)
# Procedure, shortened: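 Hoechst-stained nuclei imaged at 120 h; algorithm maps sphere core by densest nuclei, sets migration edge at density threshold, gives radial glia migration distance (um) per well vs DMSO. hNPC spheres (0.3 mm), PDL/laminin, DMEM/F12 3:1 + 1% N2.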
# [10] = IUF_NPC2a_radial_glia_migration_72hr: Leibniz Research Institute for Environmental Medicine (IUF) 72-hour Neural Progenitor Cell Migration Assay for Radial Glia Migration (NPC2a) (AID 2284299)
# Procedure, shortened: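 Human fetal neural progenitor spheres (0.3 mm) plated on poly-D-lysine/laminin in N2 differentiation medium and exposed from day 0 at 7 concentrations; radial glia migration distance from sphere edge measured at 72 h on brightfield images, mean of four directions, vs DMSO.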
# Sequence of E-selectin (Homo sapiens) (P16581 whole entry, looked up): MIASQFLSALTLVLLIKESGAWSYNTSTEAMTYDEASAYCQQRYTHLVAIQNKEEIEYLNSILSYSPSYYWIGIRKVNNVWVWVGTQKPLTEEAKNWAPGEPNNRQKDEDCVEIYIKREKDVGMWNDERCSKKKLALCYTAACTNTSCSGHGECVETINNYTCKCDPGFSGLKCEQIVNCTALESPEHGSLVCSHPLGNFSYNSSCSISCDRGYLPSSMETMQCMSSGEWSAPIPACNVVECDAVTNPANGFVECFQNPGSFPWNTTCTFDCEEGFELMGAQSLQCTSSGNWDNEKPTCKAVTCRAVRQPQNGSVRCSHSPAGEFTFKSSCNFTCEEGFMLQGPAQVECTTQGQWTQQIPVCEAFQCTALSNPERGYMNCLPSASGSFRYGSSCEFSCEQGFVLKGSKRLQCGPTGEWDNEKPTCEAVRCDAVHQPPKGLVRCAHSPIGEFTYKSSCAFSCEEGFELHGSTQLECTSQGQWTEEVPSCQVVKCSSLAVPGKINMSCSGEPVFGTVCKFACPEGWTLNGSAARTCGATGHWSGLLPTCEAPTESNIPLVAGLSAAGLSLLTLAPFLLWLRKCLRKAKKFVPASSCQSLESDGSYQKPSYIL
compound,measurement,setting,value
FC(F)(I)C(F)(F)C(F)(F)C(F)(F)C(F)(F)C(F)(F)I,AC50,[1],30 µM (active) and 22.7 µM (active) and 39.1 µM (active)
same,outcome,[1],inactive
same,AC50,[2],46.1 µM (active) [middle of 5 runs]
same,AC50,[3],43.5 µM (active) [middle of 5 runs]
same,AC50,[4],44.4 µM (active) [middle of 5 runs]
same,AC50,[5],33.9 µM (active) [middle of 5 runs]
same,AC50,[6],12.6 µM (active) [middle of 5 runs]
same,AC50,[7],14.6 µM (active) and 23.5 µM (active)
same,outcome,[7],inactive
C[C@@H]1C[C@H]2[C@@H]3CCC4=CC(=O)C=C[C@]4(C)[C@@]3(F)[C@@H](O)C[C@]2(C)[C@@]1(O)C(=O)COP(=O)(O)O,AC50,[1],3.58 µM (active)
same,outcome,[1],inactive
same,AC50,[2],580 nM (active) and 1.5 µM (active)
same,outcome,[3],inactive
same,outcome,[4],inactive
same,AC50,[5],954 nM (active) and 1.38 µM (active)
same,AC50,[6],4.66 µM (active)
same,outcome,[6],inactive
same,outcome,[7],inactive
NCC(F)(F)C(F)(F)C(F)(F)C(F)(F)C(F)(F)C(F)(F)C(F)(F)F,outcome,[1],inactive
same,outcome,[2],inactive
same,outcome,[3],inactive
same,outcome,[4],inactive
same,outcome,[5],inactive
same,AC50,[6],0.22 µM (active)
same,outcome,[6],inactive
same,outcome,[7],inactive
OCCC(F)(F)C(F)(F)C(F)(F)C(F)(F)C(F)(F)C(F)(F)C(F)(F)C(F)(F)F,AC50,[1],39.6 µM (active)
same,outcome,[1],inactive
same,AC50,[2],47.2 µM (active) and 49.9 µM (active)
same,AC50,[3],50.5 µM (active) and 49.1 µM (active)
same,AC50,[4],30 µM (active)
same,outcome,[4],inactive
same,AC50,[5],39 µM (active) and 32.8 µM (active)
same,AC50,[6],46.7 µM (active) and 47.4 µM (active)
same,AC50,[7],347 nM (active)
same,outcome,[7],inactive
CC1=C(/C=C/C(C)=C/C=C/C(C)=C/C(=O)O)C(C)(C)CCC1,outcome,[8],inactive
same,AC50,[9],1.74 µM (active)
same,outcome,[10],inactive
OCCC(F)(F)C(F)(F)C(F)(F)C(F)(F)C(F)(F)C(F)(F)F,outcome,[1],inactive
same,AC50,[2],55.2 µM (active)
same,outcome,[2],inactive
same,outcome,[3],inactive
same,outcome,[4],inactive
same,outcome,[5],inactive
same,AC50,[6],39.8 µM (active)
same,outcome,[6],inactive
same,outcome,[7],inactive
CN1CCC[C@H]1c1cccnc1,outcome,[8],inactive
same,outcome,[9],inactive
same,outcome,[10],inactive
CC#C[C@]1(O)CC[C@H]2[C@@H]3CCC4=CC(=O)CCC4=C3[C@@H](c3ccc(N(C)C)cc3)C[C@@]21C,outcome,[8],inactive
same,outcome,[9],inactive
same,outcome,[10],inactive
C=C(C)C(=O)OCCC(F)(F)C(F)(F)C(F)(F)C(F)(F)C(F)(F)C(F)(F)F,outcome,[1],inactive
same,outcome,[2],inactive
same,outcome,[3],inactive
same,outcome,[4],inactive
same,outcome,[5],inactive
same,outcome,[6],inactive
same,outcome,[7],inactive
